# Compound activity from PubChem BioAssay.
# AmpC no deterg: blocks E. coli AmpC beta-lactamase in detergent-free assay. P00811. AmpC nitrocefin hydrolysis, absorbance 480 nm, 0.0001% Triton. Potency, µM (doses to about 57.1 µM), for the others: at the highest dose activity change, negative = inhibition, usual class: inhibitors. hit rate 0.52% among 330,000. AID 485341;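 note: plate controls were no compound for no effect and no enzyme for full effect; nearly all actives have a fitted effect of over 20% in size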
# Target sequence (P00811 whole entry, looked up): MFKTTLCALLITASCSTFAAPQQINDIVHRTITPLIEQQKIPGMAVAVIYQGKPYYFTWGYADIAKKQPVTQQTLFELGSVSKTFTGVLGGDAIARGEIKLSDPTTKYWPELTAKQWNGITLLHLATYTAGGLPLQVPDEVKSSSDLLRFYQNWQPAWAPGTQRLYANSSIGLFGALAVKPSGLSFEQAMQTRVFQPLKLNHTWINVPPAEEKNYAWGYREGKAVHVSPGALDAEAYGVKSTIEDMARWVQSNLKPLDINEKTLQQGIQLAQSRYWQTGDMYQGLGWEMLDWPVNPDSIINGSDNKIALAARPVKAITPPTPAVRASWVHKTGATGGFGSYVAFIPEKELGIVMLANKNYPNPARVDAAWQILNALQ
#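 AmpC (5.3 nM in the dispensed reagent) in 20 mM phosphate pH 7.0 with 0.01% (detergent screen) or 0.0001% Triton X-100 was preincubated with compounds for 15 min at room temperature. Nitrocefin was then added from an 800 uM solution, and hydrolysis was followed at 480 nm.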
# AmpC detergent: blocks E. coli AmpC beta-lactamase in detergent assay. AmpC hydrolysis of nitrocefin, absorbance 480 nm, 0.01% Triton. Potency, µM (series often up to 114 µM), for inactives: at the highest dose activity change, negative = inhibition, hits mostly inhibitors. hit rate 0.041% among 370,000. AID 485294;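 note: 0% = no-compound wells and -100% = no-enzyme wells; nearly all actives have a fitted effect of over 25% in size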
#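 AmpC (5.3 nM in the dispensed reagent) in 20 mM phosphate pH 7.0 with 0.01% (detergent screen) or 0.0001% Triton X-100 was preincubated with compounds for 15 min at room temperature. Nitrocefin was then added from an 800 uM solution, and hydrolysis was followed at 480 nm.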
# * = called active by the depositor; u = inconclusive; x = no result shown. Only a selection was taken, and hits are over-represented in it overall. Calls come from the whole dose curve; as a rule, active = well fitted curve in the direction sought with a large enough effect; inconclusive = small, poorly fitted or top-dose-only effect, or another doubt; inactive = no such curve, though single readings can be large; an effect the other way counts as inactive or inconclusive. Potency is the fitted concentration of half-maximal effect.
SMILES,AmpC no deterg,AmpC detergent
Cc1ccc(-c2nc(CS(=O)(=O)CC(=O)N3CCc4ccccc4C3)c(C)o2)cc1,40µM*,u
C[C@H]1c2cccc(O)c2C(O)=C2C(=O)[C@]3(O)C(O)=C(C(N)=O)C(=O)[C@@H](N(C)C)C3[C@@H](O)C21 (stereo not given in full),-38%,-19%
Cc1ccc(S(=O)(=O)ON2C(=O)c3cccc4cccc(c34)C2=O)cc1,-15%,u
O=C(/C=C\NCC(=O)c1ccccc1)c1ccc(F)cc1,18µM*,1%
Cc1cccc(-c2ccc3ncnc(NCc4cccc(F)c4)c3c2)c1,-35%,1%
Cc1ccc(NC(=O)CSc2nc(O)cc(=O)n2-c2ccc(C)cc2)cc1,13µM*,11%
COc1ccc(-n2c(-c3ccc(Cl)cc3)cc3c2CC(C)(C)CC3=O)c(OC)c1,x,-4%
CCOC(=O)c1c(C)[nH]c(C)c1S(=O)(=O)N(C)CC(=O)Nc1ccc(C)c(N(C)C)c1,x,-1%
Cc1ccc(NC(=O)Nc2cc(S(=O)(=O)N(C)C)ccc2C)cc1,25µM*,-8%
O=C(NCCCc1nc2ccccc2n1Cc1cccc(Cl)c1)c1ccco1,x,-4%
COc1ccc(-c2cc(C(=O)Nc3cccc(S(=O)(=O)NCc4ccco4)c3)c3ccccc3n2)cc1OC,2µM*,-4%
COc1ccc(NC(=O)CN(C)CC(=O)N(CC(C)C)c2c(N)n(CC(C)C)c(=O)[nH]c2=O)cc1,8%,x
Cc1cccc(-c2nnc(C3CCN(S(=O)(=O)c4cccc(Cl)c4)CC3)o2)c1,x,-10%
O=C(NCc1ccc(Cl)cc1)C(=O)NCC(c1cccnc1)N1CCN(c2ccccc2)CC1 (stereo not given),x,0%
Cc1ccc(C)c(CSc2nc3c([nH]c4ccccc43)c(=O)n2C)c1,x,0%
Cc1ccc(S(=O)(=O)N(C)C)cc1NC(=O)Nc1ccccc1,-55%,1%
CCOC(=O)c1c(NC(=O)c2noc3c2CC(C(C)(C)C)CC3)sc2c1CCCC2 (stereo not given),x,-4%
NS(=O)(=O)c1cccc(NC(=O)COC(=O)Cc2ccc(S(=O)(=O)N3CCCCC3)s2)c1,32µM*,-5%
O=C(c1ccc(N2CCN(C3CC(=O)N(Cc4cccs4)C3=O)CC2)cc1)c1cccnc1 (stereo not given),123%,6%
COc1ccc(NC(=O)C2CCN(S(=O)(=O)c3cccc4cccnc34)CC2)cc1,56µM*,3%
CCOc1ccc(-c2ccc(NS(=O)(=O)c3cc(C)c(C)cc3C)cc2)nn1,x,30%
COc1cccc(C(=O)NC2C(=O)N3C(C(=O)O)=C(COC(C)=O)CSC23)c1 (stereo not given),-26%,u
O=C(NCCc1c[nH]c2ccccc12)c1ccc2c(c1)OCO2,-51%,-5%
CCCOC(=O)c1ccc(NC(=O)c2ccccc2OC)cc1,-6%,u
COc1ccc(S(=O)(=O)N2CCOCC2)cc1NC(=O)COc1ccc(C)cc1,77%,x
SMILES,AmpC no deterg,AmpC detergent
Cc1cccc(Cn2c(C)c(C)c3cc(C(=O)NCc4ccco4)ccc32)c1,x,6%
COc1cccc(-c2nnc3sc(CN4CCCCC4)cn23)c1,x,3%
Cc1cccc(NC(=O)CN2C(=O)N/C(=C\c3cccn3-c3cccc(C(=O)O)c3)C2=O)c1,-14%,-5%
Cc1ccc(C)c(C(=O)CN2C(=O)c3ccccc3C2=O)c1,-2%,-7%
CCc1cc(/C(Cc2ccccn2)=N\Nc2ccccc2)c(O)cc1O,25µM*,-2%
Nc1nccnc1C(=O)OCC(=O)C12CC3CC(CC(C3)C1)C2,-22%,u
Cc1ccc(CN2C(=O)c3ccccc3S(=O)(=O)c3ccc(C(=O)OCC4CCCO4)cc32)cc1 (stereo not given),x,-4%
COc1ccc(/C=C/C(=O)c2c(O)cc(C)oc2=O)c(OC)c1,-39%,5%
O=c1c(-c2cc(-c3ccccc3)nc3c2COc2ccc(Cl)cc2-3)coc2ccc(F)cc12,x,-1%
Cc1ccc(C2=NN(C(=O)CSc3nc4ncc(Cl)cc4[nH]3)C(c3ccco3)C2)cc1 (stereo not given),10µM*,u
CCOC(=O)C1=C(C)Nc2ccccc2S1,-30%,-5%
Cc1ccc(C)c(N2CCN(S(=O)(=O)c3ccc(F)c(C(=O)Nc4ccc(Cl)cc4Cl)c3)CC2)c1,x,5%
COc1ccc(Nc2nc(-c3ccccc3O)nc3ccccc23)cc1,2µM*,0%
CCN(CC)S(=O)(=O)c1cccc(NC(=O)CN2C(=O)c3ccc([N+](=O)[O-])cc3C2=O)c1,8.9µM*,u
Cc1cc(C)cc(NC(=O)Cc2ccc(S(=O)(=O)N3CCCC3)s2)c1,-21%,1%
O=C(N/N=C/c1ccccn1)c1cccc(NC(=O)c2ccccc2Cl)c1,18µM*,1%
Cc1ccc(-c2csc3nc[nH]c(=S)c23)cc1,4%,4%
Cc1cccc(NC(=O)C2C3CCC4C(CCC32)C4(Cl)Cl)c1 (stereo not given),32µM*,-1%
Cc1nn(-c2ccc(F)cc2)c(Cl)c1/C=N/NC(=O)c1cccs1,28µM*,-1%
CCN(Cc1ccccc1)C(=O)Nc1ccc2c(c1)N(C)C(=O)c1ccccc1S2,x,23%
Cc1cc(NC(=O)c2noc3c2CCc2ccccc2-3)n(-c2ccccc2)n1,1µM*,2%
O=C1NC(=O)N(CCc2ccc(F)cc2)C(=O)/C1=C\C=C\c1ccccc1,3.5µM*,-2%
